# HepG2 viability: counter-screen for TGF-b inhibitors: cytotoxicity in HepG2 cells; HepG2 CAGA-GFP viability, ATP luminescence, 18 h; Potency, µM (series often up to 46.1 µM), for the others: at the highest dose activity change, negative = cytotoxicity, hits mostly cytotoxic; hit rate 0.76% among 410,000; AID 588856; also: potency is read from the fitted curve at half-maximal effect
#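 CellTiter-Glo luminescence gave cytotoxicity after 18 hours at 37 degrees C. The cells were HepG2 CAGA-GFP in 1% FBS DMEM, stimulated with 500 pg/mL TGF-beta after compound addition. %Activity was normalised to no-cell wells (complete cell-killing) and DMSO (no toxicity), and curves were fitted and classified.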
# ATXN2 expr inh: reduces ATXN2 reporter expression in HEK-293 cells | HEK-293 ATXN2-luciferase reporter, luminescence, 24 h | Potency, µM (top dose mostly 57 µM), without a hit: top-dose activity change, negative = inhibition, hits mostly inhibitors | hit rate 0.72% among 360,000 | AID 1745845; also: potency is read from the fitted curve at half-maximal effect; % is scaled to controls: 0 for no effect and ±100 for the full control effect; nearly all actives have a fitted effect of over 55% in size
#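 qHTS (up to 57 uM final) was run with 24 h compound exposure of reporter cells at 37 °C. Each well was multiplexed: SteadyGlo luminescence measured ATXN2-luciferase expression after a fluorogenic Gly-Phe-AFC viability readout (25 uM final).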
# D3 antag: D3 dopamine receptor (human) antagonism; P35462; D3R cells, DiscoveRx beta-arrestin luminescence, antagonist mode; active compounds read low; max response, negative = inhibition, %; hit rate 2.5% among 360,000; AID 652054; in the data active = max response below about -50%; inconclusive = no clear call, values can overlap the other calls; also: % is scaled to controls: 0 for no effect and ±100 for the full control effect
# Target sequence (P35462 whole entry, looked up): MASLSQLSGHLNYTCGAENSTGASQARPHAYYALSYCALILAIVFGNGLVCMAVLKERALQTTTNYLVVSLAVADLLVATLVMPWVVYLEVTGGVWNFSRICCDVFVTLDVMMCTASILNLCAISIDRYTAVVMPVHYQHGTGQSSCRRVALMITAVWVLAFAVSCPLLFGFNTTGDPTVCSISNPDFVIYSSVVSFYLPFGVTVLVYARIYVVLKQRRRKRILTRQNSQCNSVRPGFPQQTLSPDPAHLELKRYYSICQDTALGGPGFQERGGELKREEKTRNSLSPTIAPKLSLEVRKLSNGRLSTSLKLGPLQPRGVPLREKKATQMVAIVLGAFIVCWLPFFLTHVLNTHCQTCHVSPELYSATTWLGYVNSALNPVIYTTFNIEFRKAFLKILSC
#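 Cells expressing the human receptor were seeded at 1500 cells/well, incubated overnight at 37 degrees C in 5% CO2, then exposed to library compounds with dopamine controls for 90 minutes at 37 degrees C before luminescent detection.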
# D3 ag: D3 dopamine receptor (human) agonism. D3R DiscoveRx beta-arrestin cells, luminescence, 90 min. hit rate 0.58% among 410,000. P35462. max activation, %. AID 652048; in the data active = max activation above about 30%; also: 0% is about no effect
#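 Agonist-mode cell screen: cells plated at 1500/well and incubated overnight at 37 °C, then exposed to library compounds for 90 min at 37 °C. Detection reagent was added for 30–60 min at room temperature, and luminescence was read.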
# ATXN viability: cell viability loss in ATXN counter-screen; Potency, µM (series often up to 56.7 µM), usual class: cytotoxic; hit rate 0.49% among 400,000; S2 cells (HEK-293 line with an ATXN2-luciferase reporter) viability, CellTiter-Fluor protease fluorescence, 24 h; also: potency is read from the fitted curve at half-maximal effect; nearly all actives have a fitted effect of over 40% in size
# TGFb SMAD3 inh: blocks TGF-b signaling; HepG2 CAGA-GFP TGF-b/SMAD3 reporter, GFP fluorescence, 18 h; TGF-beta stimulated, 500 pg/mL final; Potency, µM (series often up to 46.1 µM), for inactives: top-dose activity, negative = inhibition, actives largely listed as inhibitors; hit rate 1.2% among 410,000; AID 588855; also: potency is read from the fitted curve at half-maximal effect; % is scaled to controls: 0 for no effect and ±100 for the full control effect; nearly all actives have a fitted effect of over 65% in size
#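 Cell-based qHTS in HEPG2 carrying a CAGA-GFP Smad reporter; compounds added before 500 pg/mL final TGF-beta, 18 h incubation at 37 degrees C, GFP fluorescence quantified per cell by imaging cytometry.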
# SKNSH spheroid: SK-N-SH 3D spheroid viability loss | shares compounds with ATXN2 expr inh | SK-N-SH 3D spheroid viability, PI/Hoechst imaging, 72 h | Potency, µM (highest dose often 30.7 µM), usual class: inhibitors | hit rate 70% among 65 | AID 1347135
# SJ-GBM2 3D tox: lowers viability of SJ-GBM2 3D spheroids; SJ-GBM2 3D spheroid viability, PI/Hoechst imaging, 72 h; shares compounds with ATXN2 expr inh; hit rate 80% among 65; Potency, µM (doses to about 30.7 µM), usual class: inhibitors; AID 1347136
# Daoy 3D tox: Daoy 3D spheroid viability loss | hit rate 50% among 65 | Potency, µM (titrated, usually from 30.7 µM), most hits filed as inhibitors | shares compounds with ATXN2 expr inh | Daoy 3D spheroid viability, PI/Hoechst imaging, 72 h
# TC32 3D casp: TC32 spheroid caspase-3/7 activation, orthogonal screen; shares compounds with ATXN2 expr inh; hit rate 30% among 65; TC32 3D spheroids, caspase-3/7 fluorescence imaging, 24 h; Potency, µM (titrated, usually from 30.7 µM), usual class: inhibitors; AID 1347138
# TC32 spheroid: TC32 3D spheroid viability loss. hit rate 60% among 65. TC32 3D spheroid viability, PI/Hoechst imaging, 72 h. Potency, µM (highest dose often 30.7 µM), usual class: inhibitors. AID 1347139. shares compounds with ATXN2 expr inh
# MG63 3D tox: kills MG-63 (6-TG R) spheroids in orthogonal 3D test; shares compounds with ATXN2 expr inh; Potency, µM (highest dose often 30.7 µM), most hits filed as inhibitors; MG-63 (6-TG R) 3D spheroid viability, PI/Hoechst imaging, 72 h; hit rate 50% among 65
# RD spheroid: reduced viability of RD 3D spheroids, orthogonal test; RD rhabdomyosarcoma 3D spheroid viability, PI/Hoechst imaging, 72 h; Potency, µM (doses to about 30.7 µM), hits mostly inhibitors; hit rate 50% among 65; shares compounds with ATXN2 expr inh
# Numbers without * were called inactive; i = inactive; ? = inconclusive; / = no result shown. Hits are enriched below; roughly 4.8% of the tested compounds scored in any of these assays. Unless noted, calls follow the shape of the dose curve; as a rule, active = well fitted curve in the direction sought with a large enough effect; inconclusive = small, poorly fitted or top-dose-only effect, or another doubt; inactive = no such curve, though single readings can be large; an effect the other way counts as inactive or inconclusive.
SMILES,HepG2 viability,ATXN2 expr inh,D3 antag,D3 ag,ATXN viability,TGFb SMAD3 inh,SKNSH spheroid,SJ-GBM2 3D tox,Daoy 3D tox,TC32 3D casp,TC32 spheroid,MG63 3D tox,RD spheroid
CC(C)(O)Cn1c(NC(=O)c2ccc(-c3cn[nH]c3)s2)nc2cc(CN3CCOCC3)ccc21,/,6.1µM*,/,/,/,/,0.23µM*,0.23µM*,0.64µM*,1.3µM*,1µM*,1.4µM*,0.32µM*
C[C@@]12O[C@@H](C[C@]1(O)CO)n1c3ccccc3c3c4c(c5c6ccccc6n2c5c31)CNC4=O,/,3.1µM*,/,/,/,/,1.4µM*,0.14µM*,1.1µM*,2.6µM*,5.1µM*,13µM*,8.1µM*
Cc1c2oc3c(C)ccc(C(=O)N[C@@H]4C(=O)N[C@H](C(C)C)C(=O)N5CCC[C@H]5C(=O)N(C)CC(=O)N(C)[C@@H](C(C)C)C(=O)O[C@@H]4C)c3nc-2c(C(=O)N[C@@H]2C(=O)N[C@H](C(C)C)C(=O)N3CCC[C@H]3C(=O)N(C)CC(=O)N(C)[C@@H](C(C)C)C(=O)O[C@@H]2C)c(N)c1=O,/,1µM*,/,-5,?,/,0.0029µM*,0.018µM*,0.026µM*,?,0.032µM*,0.029µM*,0.02µM*
COC(=O)Nc1nc2ccc(S(=O)c3ccccc3)cc2[nH]1 (configuration not stated),/,-12%,/,-5,?,/,?,0.57µM*,?,?,0.64µM*,?,?
CCCCc1nc2cc(C=CC(=O)NO)ccc2n1CCN(CC)CC,/,113%,/,/,/,/,0.51µM*,0.91µM*,1.6µM*,?,1.4µM*,6.4µM*,1.6µM*
COc1ccc(CN2CCC(=O)N([C@H](CO)Cc3ccccc3)CC2)cc1,-20%,-2%,-28,-23,i,-35%,/,/,/,/,/,/,/
Cc1cc(NCCCn2ccnc2)n2nc(-c3ccc(Cl)cc3)cc2n1,-21%,8%,22,-6,i,-8%,/,/,/,/,/,/,/
NC(=O)c1cccn1Cc1cccc(Cl)c1,-2%,-3%,13,-10,i,8%,/,/,/,/,/,/,/
Cc1ccc(C)c(NS(=O)(=O)c2ccc(-c3cnc(C4CC4)o3)cc2)c1,-50%,/,-5,-7,?,?,/,/,/,/,/,/,/
CCOc1ccccc1CNC(=O)C1CCN(Cc2cc3ccccc3n2Cc2ccccc2)CC1,-3%,6%,/,-14,i,0%,/,/,/,/,/,/,/
COc1cc(OC)c(NC(=O)N2CCC(CN3CCCC3)CC2)cc1Cl,3%,/,/,-16,/,10%,/,/,/,/,/,/,/
COC1=C2C[C@@H](C)C[C@H](OC)[C@@H](O)[C@@H](C)C=C(C)[C@H](OC(N)=O)[C@@H](OC)C=CC=C(C)C(=O)NC(=CC1=O)C2=O,/,0.77µM*,/,/,/,/,1.6µM*,1.6µM*,6.4µM*,?,1.1µM*,i,0.72µM*
CN(C)/N=N/c1nc[nH]c1C(N)=O,/,-27%,/,11,i,/,i,?,i,i,i,i,i
